# Experimental data from the supplement of paper PMC6555819.
# How the values were obtained:
# Experiment in all cases: PBM binding z-score (relative to random genomic background probes); higher = stronger binding; sequences stand for … in GC…GCGATTGACAGCGTAGAATGAAGG
# [1] = test system: FXR:RXRa (NR concentration 270 nM, RXRa partner concentration 90 nM)
# Method in brief: (§1)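 Ligand-free nuclear receptor dimers were applied to custom Agilent 4×180K protein-binding microarrays whose double-stranded probes carried direct-repeat seeds, single-nucleotide variants, half-site ablations and random human genomic background sequences in 34-nt variable regions. Incubation lasted 1 h. Binding z-scores were computed against the random background probes from regression-normalized fluorescence.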
# [2] = test system: LXRa:RXRa (NR concentration 270 nM, RXRa partner concentration 90 nM)
# Method in brief: as §1
# [3] = test system: LXRa homodimer (NR concentration 270 nM)
# Method in brief: as §1
# [4] = test system: LXRb:RXRa (NR concentration 270 nM, RXRa partner concentration 90 nM)
# Method in brief: as §1
# [5] = test system: LXRb homodimer (NR concentration 270 nM)
# Method in brief: as §1
# [6] = test system: PPARa:RXRa (NR concentration 270 nM, RXRa partner concentration 90 nM)
# Method in brief: as §1
# [7] = test system: PPARg:RXRa (NR concentration 180 nM, RXRa partner concentration 90 nM)
# Method in brief: as §1
# [8] = test system: PPARg:RXRa 270nM:90nM, anti-RXR (NR concentration 270 nM, RXRa partner concentration 90 nM)
# Method in brief: as §1
# [9] = test system: PPARg:RXRa 30nM:10nM, anti-RXR (NR concentration 30 nM, RXRa partner concentration 10 nM)
# Method in brief: as §1
# [10] = test system: PPARg:RXRa 90nM:30nM, anti-RXR (NR concentration 90 nM, RXRa partner concentration 30 nM)
# Method in brief: as §1
Sequence,PBM binding z-score [1],PBM binding z-score [2],PBM binding z-score [3],PBM binding z-score [4],PBM binding z-score [5],PBM binding z-score [6],PBM binding z-score [7],PBM binding z-score [8],PBM binding z-score [9],PBM binding z-score [10]
ATCTCTAGGTAACACGTTCAGTGAAAGAGAGGAC,0.359,0.232,0.454,0.113,0.898,0.511,0.99,1.06,0.213,0.803
CTCGAATGGTCGGTTGAGGTGAGTATACGGATAA,0.27,-0.395,-0.272,-0.377,-0.349,-0.259,-0.0607,-0.192,-0.213,-0.0856
ACTATTAGTTGAGACGAGGGCAACCTATAGGTTG,0.678,0.287,-0.0979,0.142,0.336,0.29,0.636,-0.0542,0.31,-0.00139
ATACCAAAGTGATCGTGAGGTCGTTGATACTAAC,1.23,0.707,0.848,0.923,-0.182,0.935,0.235,0.258,0.0966,-0.173
CCTACTGGGCCACGAAAGGTCATTGCTTCAGTGA,3.92,5.22,5.24,4.45,0.134,4.62,4.49,4.91,2.15,4.17
AGAATTAGGTTACCAAAGATCAGGGAAACGCTTG,0.207,4.78,0.162,1.15,-0.0791,2.9,3.46,3.45,1.37,2.53
GCATATAGGTAATACAAGGTAAAAGTCCGATTGT,1.02,0.511,-0.476,-0.189,-0.093,0.669,1.14,0.607,-0.0355,0.325
ATCTCTAGGTAGAGTTCAGTGAAAGATCGATAGA,0.805,1.62,1.28,1.2,0.516,1.78,1.1,2.33,0.898,1.93
GCGACTGGGCCATCAGCAGGTTACCATAACTTAA,-0.78,-0.767,-0.789,-0.559,-1.23,0.242,0.386,-0.176,-0.886,-0.265
CCACCAAGGTGAACAAGGTCGTTGATTACTATTC,1.47,1.57,0.468,2.04,-0.359,2.63,1.21,1.23,-0.313,0.583
CAACCTAGGTCAAAGGTCAAAGTCGAGCCAACCA,8.61,7.41,5.72,7.42,3.03,7.49,12.5,10.1,10.9,11.3
CGTCAAAGTTCAAGGTAACGTGACAGAAAGCAGC,5.87,5.39,2.53,3.27,0.738,4.34,4.02,4.9,2.23,3.9
CCTCGGAGGAAAGAAGGTCAGAGCTGTCCGCTTT,0.768,1.38,-0.152,0.92,-0.651,2.01,-0.343,0.98,-0.857,0.12
ACTATTAGGTGACTTAGGGCAACCGATACGACGC,0.616,0.424,0.428,0.142,0.261,1.27,1.85,1.34,0.448,0.872
AGAATGAAGTTACCAAAGATCAGGGAAACGCTTG,-0.327,0.631,-0.337,-0.292,-0.771,-0.153,0.523,0.0888,0.0872,0.08
ATCTCTAGGGAAGACTCAGTTCAGTGAAGAACGC,-0.235,0.0835,0.196,-0.00503,0.414,-0.566,-0.0585,-0.317,-0.477,-0.307
ATCTCTAGGTAAGACTCAGTTCAGTGACGAACGC,0.592,0.636,0.724,0.467,0.883,0.279,0.47,0.379,0.0999,0.176
GATACAGGGTCAGCTCGAGGCCAGAGTATGGAAA,4.59,2.87,-0.199,2.4,-0.786,4.56,3.36,3.21,0.631,2.06
CCTTACGGGTCACTCCAGGTTATAGTATCGGAGT,4.76,7.84,2.33,5.52,0.0567,4.62,3.5,3.93,1.33,2.85
CCAGACAGGTGAGAAGGTAACACAGCCTCGATTA,0.191,0.2,0.0952,0.413,-0.0709,1.1,0.941,0.656,0.112,0.637
CCTATTAGTTGACCATCAGGGCAACCGAAGCTCG,0.442,0.292,0.822,0.105,0.434,0.136,0.185,0.164,-0.404,0.121
TTACCGAGGTGAAGGTCGTTGATCCCTCTGTAGA,2.23,2.18,-0.314,1.71,-0.388,2.95,3.07,3.81,1.61,3
CCTATTAGTTGACCATAACGGCAACCGAAGCTCG,0.455,0.697,0.909,0.584,0.966,0.199,0.702,0.486,0.219,0.318
CTCGAAAGGTCGTGCTCCGGTGAGTATACCAAAC,5.22,3.95,0.167,3.33,0.24,4.95,2.82,4.07,0.826,2.65
TCAGACAGGTGAAGGTAACTCTGGTACGCAGTCG,0.419,2.39,-0.038,1.46,-0.229,1.23,0.517,2.02,3.66,2.66
